# Assay outcomes from PubChem BioAssay.
# A selection: hits, their analogues and other compounds. The true share with any hit is near 0.9%.
# PPARg SRC1 recr: PPARgamma agonists recruiting SRC-1 coactivator, primary screen, biochemical; Peroxisome proliferator-activated receptor gamma (Homo sapiens), P37231; PPARgamma-SRC-1 coactivator recruitment biochemical assay; activation, % at 8 µM; 200,000 tested, 0.41% active; in the data active = activation above about 19%;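 note: 0% = DMSO and 100% = reference agonist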
# Target sequence (P37231 whole entry, looked up): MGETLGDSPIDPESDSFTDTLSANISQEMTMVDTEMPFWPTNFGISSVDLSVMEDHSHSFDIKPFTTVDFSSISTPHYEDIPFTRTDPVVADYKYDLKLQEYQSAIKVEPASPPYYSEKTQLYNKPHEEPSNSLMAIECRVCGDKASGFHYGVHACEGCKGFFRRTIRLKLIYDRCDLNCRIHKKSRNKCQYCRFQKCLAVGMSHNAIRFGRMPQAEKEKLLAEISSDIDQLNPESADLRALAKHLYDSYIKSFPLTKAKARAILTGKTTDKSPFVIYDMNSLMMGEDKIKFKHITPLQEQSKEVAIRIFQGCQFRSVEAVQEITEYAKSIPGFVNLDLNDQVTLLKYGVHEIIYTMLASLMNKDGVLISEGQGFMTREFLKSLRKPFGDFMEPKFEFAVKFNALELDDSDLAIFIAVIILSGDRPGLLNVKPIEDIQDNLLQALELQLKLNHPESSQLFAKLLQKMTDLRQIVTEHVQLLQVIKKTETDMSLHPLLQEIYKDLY
# SRC1 TRFRET art: TR-FRET detection interference compounds, primary screen, artefact control for PPARgamma SRC-1 recruitment agonists, biochemical, TR-FRET emission ratio; TR-FRET ratio at 8 µM; TR-FRET detection artefact counter-screen; hits give high values; 99,000 tested, 0.34% active; in the data active = TR-FRET ratio above about 2300
# SRC3 TRFRET art: TR-FRET detection interference compounds, artefact control for PPARgamma SRC-3 recruitment agonists, biochemical, TR-FRET ratio; TR-FRET artefact counter-screen, PPARgamma/SRC-3 format; hits give high values; TR-FRET ratio at 8 µM; 99,000 tested, 0.39% active; AID 1048, 2008
# PPARg SRC-2 ag: agonists of PPARg-SRC-2 recruitment, primary screen, biochemical, HTS. PPARgamma LBD-SRC-2 recruitment. activation, % at 8 µM. 200,000 tested, 0.34% active. Peroxisome proliferator-activated receptor gamma (Homo sapiens), P37231; in the data active = activation above about 22%;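 note: 0% = vehicle and 100% = reference agonist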
# SRC2 TRFRET art: TR-FRET signal artefacts, primary screen, artefact control for PPARgamma SRC-2 agonist project, biochemical. 200,000 tested, 0.4% active. TR-FRET artefact counter-screen; hits give high values. AID 1049, 2008. TR-FRET ratio at 8 µM
# PPARg SRC3 recr: PPARgamma agonists recruiting SRC-3 coactivator, primary screen, biochemical | 200,000 tested, 0.26% active | AID 731, 2007 | biochemical PPARgamma/SRC-3 coactivator recruitment assay | activation, % at 8 µM; in the data active = activation above about 23%;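 note: 0% = DMSO and 100% = reference agonist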
# An asterisk follows results filed as active; x = not tested or not shown. Cut-off read from the data, not from the text of the source, unless noted: active = TR-FRET ratio above about 2000; inactive = the rest.
SMILES,PPARg SRC1 recr,SRC1 TRFRET art,SRC3 TRFRET art,PPARg SRC-2 ag,SRC2 TRFRET art,PPARg SRC3 recr
O=C(C1=C[C@@H](c2ccc(Br)cc2)C[C@@H](OCCCCO)O1)N1CCN(Cc2ccc3c(c2)OCO3)CC1,1,1764,1729,6,1592,31*
CCC(=O)N(Cc1ccco1)c1nc(C(=O)Nc2ccc(Cl)cc2)c(C)s1,14,2016,1762,19,1971*,3
COC(=O)c1cc(-c2ccc3c(c2)OCO3)nc2ccccc12,-1,1725,1427,-2,1616,-2
S=c1nc(-c2ccccc2Br)[nH][nH]1,2,x,x,4,1310,13
CCCOc1cc(N(CC)CC)ccc1/C=C(/C#N)c1nc2ccc(C)cc2[nH]1,2,x,x,37*,2008*,5
O=C(CSc1ncnc2c1nnn2-c1ccc(F)cc1)NCc1ccco1,3,x,x,23*,1638,-4
CC(C)CCNC(=O)CCCn1c(=O)[nH]c2ccc(Br)cc2c1=O,1,x,x,8,1635,10
CC1CCCN(C(=O)c2ccc3c(c2NCCO)C(=O)c2ccccc2C3=O)C1 (stereo unspecified),8,x,x,15,1480,17
CCN(CC)S(=O)(=O)c1cccc(-c2n[nH]c(=S)n2C)c1,6,1851,1494,1,1748,0
Cc1n[nH]c(C)c1CCc1nc2c3ccccc3nc(SCC(N)=O)n2n1,0,x,x,0,1450,5
CCOC(=O)Nc1cccc(NC(=O)c2ccccc2F)c1,9,2378*,1632,9,1470,3
CCOC(=O)/C(C#N)=C/c1cc2ccccc2nc1N1CCCCC1,17,2172,2129*,12,2031*,16
O=C(CSc1nnnn1Cc1ccccc1)NCCc1ccccc1,6,1886,1723,2,1626,4
Cn1cccc1/C=C1\CCc2ccccc2C1=O,15,2018,1477,7,1632,6
Cc1cccc(C)c1NC(=O)NC1(C(=O)N2CCOCC2)CCCCC1,-1,1889,1590,0,1476,-1
O=C(NCCc1ccccc1)C1CCN(C(=O)c2ccc([N+](=O)[O-])cc2)CC1,0,1712,1421,9,1426,0
Cc1ccc(Cl)cc1NC(=S)NCc1cccn1C,-2,1817,1699,-3,1567,2
Cc1cc(=O)c2cc(Cl)ccc2[nH]1,6,x,x,-3,1770,6
O=C1CCCN1CCNC(=S)Nc1ccccc1,1,x,x,0,1426,11
CC1=C(C(=O)Nc2ccc(F)c(F)c2)C(c2cccs2)NC(=S)N1 (stereo unspecified),17,2450*,1907,16,1973*,8
CCc1nc(SCC(=O)Nc2ccc3c(c2)OCCO3)c2oc3ccccc3c2n1,67*,x,x,1,1553,-5
O=C(O)CSc1c2c(nc3cc(C(=O)N4CCCC4)ccc13)CCCC2,0,1966,1613,9,1578,2
O=C(N/N=C/c1ccco1)c1ccc(NC(=O)c2ccccc2Cl)cc1,13,2163,1694,7,1979*,3
CCC1CN(C(=O)Nc2ccc(C)cc2)c2cc(C)ccc2O1 (stereo unspecified),1,1788,1564,-3,1547,2
Cc1ccccc1Cc1ccc(Cl)nn1,2,1959,1607,1,1501,-2
SMILES,PPARg SRC1 recr,SRC1 TRFRET art,SRC3 TRFRET art,PPARg SRC-2 ag,SRC2 TRFRET art,PPARg SRC3 recr
CCOC(=O)Cc1nnc(NC(=O)c2cccc(OCC)c2)s1,1,x,x,-6,1642,4
O=C(N/N=C/c1ccc([N+](=O)[O-])o1)c1cc(-c2ccc(-c3ccccc3)cc2)nc2ccccc12,7,1568,1306,-4,1407,-3
Cc1ccc2c(C(=O)N3CCN(c4ccccc4)CC3)cc(-c3cccnc3)nc2c1C,13,2369*,1604,2,1394,-1
FC(F)(F)c1nc(=S)c2ccccc2[nH]1,23*,2370*,2198*,27*,2366*,21
COC(=O)c1ccccc1NC(=S)N(Cc1ccc2c(c1)OCO2)Cc1cc2ccc(OC)cc2[nH]c1=O,-5,1854,2123*,13,1721,-1
CCSC1=N/C(=C\c2ccc(OC)cc2)C(=O)N1,8,1935,1829,-2,1665,8
C/C(N)=C(/C#N)C(=O)CSc1nnc(Nc2cccc(C)c2C)s1,4,x,x,3,1532,6
CS(=O)(=O)N(CC(=O)NCc1ccncc1)C1CCCCC1,0,1563,1511,-8,1555,-5
CC(C)Sc1nc2ccccc2n1CC(=O)O,-7,1707,1572,-1,1394,1
COC(=O)Sc1nnc(-c2ccc(Br)cc2)o1,45*,x,x,54*,2802*,63*
COC(=O)Cc1cc(=O)oc2cc(O)ccc12,0,1717,1660,-2,1558,3
CCc1cc2c(=O)n(CCC(C)C)c(=S)[nH]c2s1,11,2042,1765,8,1976*,10
Cc1cccc(Nc2ccc(C(=O)N3CCOCC3)cn2)c1,9,2076,1601,7,1985*,3
COc1cccc(C(=O)N2CCN=C2SC)c1,-1,1535,1452,0,1418,-3
c1ccc2c(c1)CC/C2=N/Nc1nc2ccccc2[nH]1,22*,1819,1717,5,1668,8
O=C(Nc1ccc2nn(-c3ccccc3)nc2c1)c1ccc2c(c1)OCO2,6,x,x,22*,1492,-6
COc1ccc(-c2c(C#N)c(C)nc3c2C(=O)c2ccccc2-3)cc1,24*,x,x,-2,1442,-14
CC(C)C(Sc1nc(-c2ccccc2)cc(-c2ccccc2)c1C#N)C(=O)O (stereo unspecified),-5,1481,1489,-7,1171,4
Cc1ccccc1CC1(CO)CCCN(C(=O)CCC(=O)c2ccccc2)C1 (stereo unspecified),22*,2022,1671,0,1534,-1
CCC(=O)Nc1ccc(C(=O)N/N=C/c2ccc([N+](=O)[O-])cc2)cc1,11,2345*,1554,4,1712,7
CCOc1ccc(C(=O)NCC(=O)Nc2ccc(N3CCOCC3)cc2)cc1OCC,7,1764,1381,-8,1535,-3
CCOC(=O)c1c(NC(=O)CSc2c[nH]c3ccccc23)sc2c1CCC2,5,1826,4916*,-1,1481,1
